Source: PubChem (National Center for Advancing Translational Sciences (NCATS))
GLP1R cytotox = cytotoxicity in counter-screen for GLP-1R inverse agonists; Potency, µM (series often up to 38.3 µM), for inactives: top-dose activity change, negative = inhibition, hits mostly inhibitors; actives 0.13% (n = 410,000); HEK293 cAMP-luciferase reporter cells, luminescence, 24 h;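 also: loss of luciferase light is scored as toxicity; potency is read from the fitted curve at half-maximal effect; % is scaled to controls: 0 for no effect and ±100 for the full control effect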
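Here, cytotoxicity is scored as loss of luminescence. The MLSMR collection was tested on cells seeded in medium containing 10% Nu serum, with a 24 hr compound exposure preceded by 12 hours of culture.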
hERG WT inh = inhibitors of human wildtype KCNH2 potassium channel; Q12809; U2OS, BacMam KCNH2, thallium flux FluxOr; hits give low values; activity change, % at 1.84 µM; actives 0.37% (n = 340,000); AID 720551;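 active = maximum activity change below -70%; inconclusive = maximum activity change between -70% and -50%; inactive = maximum activity change above -50%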; also: % is scaled to controls: 0 for no effect and ±100 for the full control effect
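U2OS cells were transduced with wild-type KCNH2 virus (2.03 x 10^8 / mL) for 4 h at room temperature, then cultured overnight at 37 C. Thallium flux was read with FluxOr dye. Rate constants were normalized to DMSO controls.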
GLP-1R agonist = agonists of human GLP-1 receptor; Potency, µM (titrated, usually from 45.6 µM), without a hit: top-dose activation, most hits filed as activators; P43220; HEK293 GLP-1R CRE-luciferase, luminescence, 4-6 h; cells express a hypersensitive GLP-1R form; actives 0.007% (n = 380,000); also: potency is read from the fitted curve at half-maximal effect; % of control where 0% means no effect
Target sequence (P43220 whole entry, looked up): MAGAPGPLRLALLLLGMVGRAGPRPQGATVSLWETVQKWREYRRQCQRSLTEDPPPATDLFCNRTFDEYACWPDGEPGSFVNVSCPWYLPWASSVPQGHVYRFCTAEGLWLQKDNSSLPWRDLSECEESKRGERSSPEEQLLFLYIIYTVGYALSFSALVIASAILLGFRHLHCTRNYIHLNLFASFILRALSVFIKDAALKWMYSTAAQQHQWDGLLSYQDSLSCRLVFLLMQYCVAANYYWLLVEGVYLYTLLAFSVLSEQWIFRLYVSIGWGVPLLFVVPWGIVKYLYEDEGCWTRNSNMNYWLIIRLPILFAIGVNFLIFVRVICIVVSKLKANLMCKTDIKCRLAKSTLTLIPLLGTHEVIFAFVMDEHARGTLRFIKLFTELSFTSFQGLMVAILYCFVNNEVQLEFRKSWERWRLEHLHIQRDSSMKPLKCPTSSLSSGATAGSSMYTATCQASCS
GLS inhibitor = glutaminase GLS (human) inhibition | Potency, µM (top dose mostly 45.5 µM), without a hit: at the highest dose activity change, negative = inhibition, hits mostly inhibitors | GLS enzymatic activity, qHTS titration | actives 0.21% (n = 410,000); also: potency is read from the fitted curve at half-maximal effect; % is scaled to controls: 0 for no effect and ±100 for the full control effect
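Glutamate formation by hKGA was monitored fluorometrically using coupled glutamate oxidase, HRP and Amplex Red. Substrate was added as 1 mM L-glutamine solution; incubation was 30 min at RT after an initial read.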
GLP1R inv ag = inverse agonists of human GLP-1 receptor; P43220; HEK293 GLP-1R CRE-luciferase, luminescence, 24 h; GLP-1R form is constitutively active; Potency, µM (titrated, usually from 38.3 µM), inactives show at the highest dose activity change, negative = inhibition, most hits filed as inhibitors; actives 1.6% (n = 410,000); AID 624417; also: potency is read from the fitted curve at half-maximal effect; % is scaled to controls: 0 for no effect and ±100 for the full control effect; nearly all actives have a fitted effect of over 55% in size
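Inverse agonists were sought by their lowering of basal cAMP reporter luciferase output in HEK293 cells stably carrying constitutively active human GLP-1R, after 24 h compound treatment.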
KCNH2 3.1 block = inhibitors of human KCNH2 3.1 potassium channel isoform. U2OS KCNH2 3.1, thallium flux FluxOr; hits give low values. activity change, % (tested at about 1.8 µM). actives 0.95% (n = 340,000). AID 720553;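 active = maximum activity change below -70%; inconclusive = maximum activity change from -70% to -50%; inactive = maximum activity change above -50%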;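 also: thallium influx rate constant from kinetic fluorescence after stimulation buffer; % is scaled to controls: 0 for no effect and ±100 for the full control effect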
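Virally transduced U2OS (3.1 isoform, 4 h infection in dark at RT) → overnight 37 C → FluxOr + Red40 in HBSS/HEPES, 45 min → stimulation buffer, 2 min kinetic read → rate constant vs DMSO controls.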
The depositor's hits bear a star; ? = inconclusive; . = no result shown; [ ] = remark or other dose. Sampled rows, rich in hits. Any-hit rate of the full collection: about 2.8%. Unless noted, calls follow the shape of the dose curve; as a rule, active = well fitted curve in the direction sought with a large enough effect; inconclusive = small, poorly fitted or top-dose-only effect, or another doubt; inactive = no such curve, though single readings can be large; an effect the other way counts as inactive or inconclusive.

SMILES | GLP1R cytotox | hERG WT inh | GLP-1R agonist | GLS inhibitor | GLP1R inv ag | KCNH2 3.1 block
COc1ccc(NC(=O)CSc2nncn3c2cc2occc23)c(OC)c1 | -11% | . | . | 0% | 12% | .
COc1ccccc1N1CCN(C(=S)NC(=O)c2ccc([N+](=O)[O-])cc2)CC1 | -33% | 32 | -5% | 1% | -22% | -7
Fc1c(CSC(=S)N2CCOCC2)cccc1CSC(=S)N1CCOCC1 | 6% | -152* | 1% | -3% | 16% | -196*
CCC(O)c1ccccc1 (centres undefined) | . | . | 3% | 1% | . | .
Cc1nn(CC(=O)N2CCN(c3ccccc3)CC2)c(=O)c2cccn12 | 2% | 2 | 1% | 9% | -4% | 2
CCCCCCN1C=C/C(=C\C=C(C#N)C#N)c2ccccc21 | ? | -148* | -1% | -4% | 0% | -105*
O=C(NCc1cccc(C(F)(F)F)c1)c1cc(Cl)ccc1Cl | 22% | . | -3% | -6% | ? | -4
CC(=O)n1cc(N(C(=O)CCl)c2ccc(C)cc2)c2ccccc21 | ? | 1 | -1% | -14% | 4.5µM* | 0
CC(C(O)c1ccc(O)cc1)N1CCC(Cc2ccccc2)CC1 (centres undefined) | -9% | 53 | 0% | 20% | ? | -88*
Cn1c(SCC(=O)O)nnc1-c1ccc(NC(=O)c2ccc(Cl)c(Cl)c2)cc1 | 2% | -127* | 5% | 1% | 34% | -16
Cc1scc(C(=O)N/N=C/c2ccc(OCC(C)C)cc2)c1C | 2% | 1 | -4% | 2% | 8.9µM* | -8
COc1ccccc1-c1cc2nc(C)c(CCC(=O)NCCc3cccc(C)c3)c(C)n2n1 | -20% | . | -10% | -1% | ? | .
CCOC(=O)N1CCN(S(=O)(=O)c2ccc(C(=O)N(CCCN(C)C)c3nc4ccc(OC)cc4s3)cc2)CC1 | -5% | 13 | -2% | 11% | ? | -12
Cc1cccc(N2CCN(C(=O)c3cnn(-c4ccccc4Cl)c3C3CCN(C(=O)OC(C)(C)C)CC3)CC2C)c1 (centres undefined) | -3% | . | . | -5% | 2% | .
Nc1ccn([C@@H]2O[C@H](CNCc3cc(Cl)ccc3OCc3ccc(Cl)cc3)[C@@H](O)[C@H]2O)c(=O)n1 | -8% | -11 | 0% | 1% | 0% | 7
O=C(Nc1ccccc1SCC1CSc2nc3ccccc3c(=O)n21)c1cccc(Cl)c1 (centres undefined) | 12% | -32 | -4% | 4% | -25% | -84*
CN(CCO)c1nc2c(c(=O)n(Cc3ccc(Cl)cc3)c(=O)n2C)n1C | -5% | -1 | 20% | 8.9µM* | 9% | 7
CC1=C(C(=O)OC2CCCCC2)C(c2ccc(C)o2)C2=C(CCCC2=O)N1 (centres undefined) | 2% | -20 | 3% | 14% | ? | -14
CCOc1ccc(S(=O)(=O)N2CCC(N3CCN(Cc4ccc(F)cc4)C(=O)C3=O)CC2)cc1 | -6% | . | . | -4% | ? | .
Cc1ccc(OCC(=O)NCC(=O)OCc2cc(=O)n3nc(C(C)C)sc3n2)cc1 | -5% | . | . | 2% | -3% | .
COc1ccc(CNC(=O)CN2C(=O)c3cccnc3Oc3ccc(C)cc32)cc1 | -33% | . | . | 7% | -8% | .
O=C(Cn1cc(C(F)(F)F)ccc1=O)NCCc1ccc(Cl)cc1Cl | -15% | 9 | -2% | -3% | 8% | 0
Cc1cccc(C(C)C)c1NC(=O)CN(C)Cc1cccc(F)c1 | 4% | -4 | -5% | 0% | ? | -8
CCC(C)NC(=O)CN1C(=O)c2cccnc2Oc2ccc(C)cc21 (centres undefined) | -7% | . | . | -14% | -4% | .
COc1ccc(C(=O)OCCc2sc[n+](CC(=O)c3ccccc3)c2C)cc1 | 2% | -3 | 6% | -4% | -4% | -3
SMILES | GLP1R cytotox | hERG WT inh | GLP-1R agonist | GLS inhibitor | GLP1R inv ag | KCNH2 3.1 block
CN(C)CCCNc1oc(-c2ccc(Cl)cc2)nc1C#N | -8% | 12 | -11% | 17% | 5µM* | -7
N#CCCN(C(=O)CCl)c1cccc(Cl)c1 | -13% | -8 | -5% | -3% | 2.2µM* | 2
CCc1ccccc1N(CC)C(=O)C1CCN(c2ncnc3c2nc2n3CCCCC2)CC1 | -27% | -3 | -2% | 4% | 8.9µM* | -7
Cc1ccc(S(=O)(=O)N/N=C2/CC(c3ccccc3)Oc3ccccc32)cc1 (centres undefined) | 4% | -5 | -1% | 14% | ? | -110*
Cc1cccc(N=Nc2ccc(O)c3ncccc23)c1 | -15% | -9 | -6% | 29% | 9% | 0
O=C(O)c1ccccc1C(=O)NCc1c(Cl)cccc1Sc1ccc(Cl)cc1 | -2% | 0 | 3% | 15% | ? | 1
COc1cc(-c2nc3ccc(C)cn3c2NCc2ccccc2)ccc1-c1cccc(Cl)c1 | -3% | 13 | 5% | 11% | 8.9µM* | -49
Cn1c(SCC(=O)NN2C(=O)NC(C)(c3ccccc3)C2=O)nnc1-c1ccncc1 (centres undefined) | 4% | -1 | -5% | -3% | 0% | -2
Cc1cccc(Nc2cc(C)nc3ccccc23)c1 | -28% | -3 | 10% | 21% | -11% | -7
CCOC(=O)c1c(-c2ccccc2)oc2ccc(OCC(O)CNCCN(C)C)cc12 (centres undefined) | ? | 7 | 12% | 13% | 5µM* | -5
Oc1ccc(NCc2cccs2)cc1 | ? | -15 | 22% | 11µM* | 150% | 0
CC(NC(=S)NC1CCC(C(C)(C)C)CC1)c1ccccc1 (centres undefined) | -11% | -1 | 4% | -5% | 10µM* | 2
CCOC(=O)c1c(-c2ccccc2)oc2ccc(OC)cc12 | 31% | -3 | 11% | -16% | ? | 10
COc1ccc(CNC(=O)CN(Cc2ccccc2F)C(=O)c2csnn2)cc1 | 7% | -5 | 7% | 5% | -35% | -2
COc1ccc(/C=N\NC(=O)c2ccccc2Br)cc1COc1ccc(F)cc1 | 14% | -11 | -3% | -3% | 21% | -25
CCOC(=O)Cc1csc(SCC(=O)Nc2cc(Cl)ccc2Oc2ccccc2)n1 | 26% | -8 | -2% | 2% | 10µM* | -9
CC(C)Cn1c(-c2ccc(Br)cc2)c[nH]c1=S | ? | 12 | 15% | -22% | 10µM* | 10
N#CCN(C(=O)COC(=O)CCCNC(=O)c1ccc(Cl)cc1)c1ccccc1 | 0% | -20 | 22% | -3% | 6% | -7
CC(C)Cc1nc(N2CCC(C(N)=O)CC2)c2nnn(Cc3ccccc3)c2n1 | -8% | 5 | 14% | 10% | -1% | -21
O=C(O)c1cc(=O)c2c3nc4ccccc4oc-3cc(=O)c2[nH]1 | . | . | -1% | 28µM* | . | .
